# Reference: paper PMC7862700, “An all-to-all approach to the identification of sequence-specific readers for epigenetic DNA modifications on cytosine”
# Legend:
# Assay in all cases: DAPPL (digital affinity profiling via proximity ligation, sequencing); 10 mM Tris-HCl pH 7.5, 50 mM NaCl, 1 mM DTT, 4% glycerol, room temperature, 30 min; GST-TFs on glutathione beads, 16-mer random dsDNA library, 0.1% formaldehyde crosslink after washing; high values mean tight binding
# FEV = target: T1, FEV (Homo sapiens, UniProt Q99581 1-238); conditions: protein: recombinant; tags: N-terminal GST; dsDNA, one strand shown
# T1 sequence: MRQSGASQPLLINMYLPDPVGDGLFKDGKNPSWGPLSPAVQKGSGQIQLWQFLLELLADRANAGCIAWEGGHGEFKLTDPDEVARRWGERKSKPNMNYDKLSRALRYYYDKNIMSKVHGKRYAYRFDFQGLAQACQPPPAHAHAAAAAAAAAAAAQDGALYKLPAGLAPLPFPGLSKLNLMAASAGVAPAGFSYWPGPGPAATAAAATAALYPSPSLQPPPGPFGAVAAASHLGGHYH
# Procedure, shortened: (§1)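 Binding signal is defined as a hexamer's read frequency for one factor over its frequency for the tag-only sample. To obtain reads, GST-fused human transcription factors were expressed in yeast, captured on glutathione beads, barcoded with DNA and pooled with that sample. Pools met 200 nmole of a 16-mer random double-stranded DNA library in Tris/NaCl/DTT/glycerol buffer for 30 min at room temperature before washing, 0.1% formaldehyde crosslinking, proximity ligation (BsaI/T4 ligase, 1 h, 37 °C), PCR and Illumina NextSeq500 sequencing.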
# ETV5 = ETV5 (Homo sapiens, UniProt P41161 1-510); conditions: protein: recombinant; tags: N-terminal GST; dsDNA, one strand shown
# Sequence of ETV5 (P41161 whole entry): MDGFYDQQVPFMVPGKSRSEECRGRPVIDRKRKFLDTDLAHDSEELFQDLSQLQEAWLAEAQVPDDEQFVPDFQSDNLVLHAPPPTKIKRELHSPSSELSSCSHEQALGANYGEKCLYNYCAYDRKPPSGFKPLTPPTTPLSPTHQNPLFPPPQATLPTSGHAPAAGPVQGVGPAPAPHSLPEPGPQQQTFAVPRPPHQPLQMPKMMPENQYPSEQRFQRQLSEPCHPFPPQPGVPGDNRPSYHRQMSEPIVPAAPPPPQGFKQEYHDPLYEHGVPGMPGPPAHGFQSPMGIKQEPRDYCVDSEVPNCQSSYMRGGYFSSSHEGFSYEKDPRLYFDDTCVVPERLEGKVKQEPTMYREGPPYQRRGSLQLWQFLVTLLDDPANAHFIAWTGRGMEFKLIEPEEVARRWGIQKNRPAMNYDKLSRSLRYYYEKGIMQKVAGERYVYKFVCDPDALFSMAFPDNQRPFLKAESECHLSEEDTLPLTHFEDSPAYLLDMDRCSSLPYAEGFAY
# Procedure, shortened: as §1
# HSF1 = HSF1 (Homo sapiens, UniProt Q00613 1-529); conditions: protein: recombinant; tags: N-terminal GST; chain copies: 3; dsDNA, one strand shown
# Sequence of HSF1 (Q00613 whole entry): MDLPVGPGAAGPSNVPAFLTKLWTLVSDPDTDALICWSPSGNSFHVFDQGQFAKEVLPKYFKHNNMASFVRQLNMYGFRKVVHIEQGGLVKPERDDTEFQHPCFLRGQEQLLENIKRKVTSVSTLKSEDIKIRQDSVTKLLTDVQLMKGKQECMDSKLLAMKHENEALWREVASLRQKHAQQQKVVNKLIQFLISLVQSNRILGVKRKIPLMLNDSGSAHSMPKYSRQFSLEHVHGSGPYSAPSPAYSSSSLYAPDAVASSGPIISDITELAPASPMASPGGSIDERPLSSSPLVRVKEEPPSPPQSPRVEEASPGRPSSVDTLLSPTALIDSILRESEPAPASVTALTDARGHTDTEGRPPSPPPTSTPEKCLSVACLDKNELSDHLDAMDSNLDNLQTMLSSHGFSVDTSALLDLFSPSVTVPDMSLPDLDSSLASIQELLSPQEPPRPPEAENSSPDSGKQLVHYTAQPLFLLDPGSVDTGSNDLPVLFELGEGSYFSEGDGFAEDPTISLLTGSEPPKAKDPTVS
# Procedure, shortened: as §1
# SPIC = target: T2, SPIC (Homo sapiens, UniProt Q8N5J4 1-248); conditions: protein: recombinant; tags: N-terminal GST; dsDNA, one strand shown
# T2 sequence: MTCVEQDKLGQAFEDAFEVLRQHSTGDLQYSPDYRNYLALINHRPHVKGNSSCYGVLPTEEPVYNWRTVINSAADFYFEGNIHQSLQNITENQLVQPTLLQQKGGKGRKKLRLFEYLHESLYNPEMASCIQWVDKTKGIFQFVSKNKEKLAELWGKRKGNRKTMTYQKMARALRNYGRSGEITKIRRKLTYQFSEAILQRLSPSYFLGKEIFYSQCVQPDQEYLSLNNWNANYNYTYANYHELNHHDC
# Procedure, shortened: as §1
# ELF4 = ELF4 (Homo sapiens, UniProt Q99607 1-663); conditions: protein: recombinant; tags: N-terminal GST; dsDNA, one strand shown
# Sequence of ELF4 (Q99607 whole entry): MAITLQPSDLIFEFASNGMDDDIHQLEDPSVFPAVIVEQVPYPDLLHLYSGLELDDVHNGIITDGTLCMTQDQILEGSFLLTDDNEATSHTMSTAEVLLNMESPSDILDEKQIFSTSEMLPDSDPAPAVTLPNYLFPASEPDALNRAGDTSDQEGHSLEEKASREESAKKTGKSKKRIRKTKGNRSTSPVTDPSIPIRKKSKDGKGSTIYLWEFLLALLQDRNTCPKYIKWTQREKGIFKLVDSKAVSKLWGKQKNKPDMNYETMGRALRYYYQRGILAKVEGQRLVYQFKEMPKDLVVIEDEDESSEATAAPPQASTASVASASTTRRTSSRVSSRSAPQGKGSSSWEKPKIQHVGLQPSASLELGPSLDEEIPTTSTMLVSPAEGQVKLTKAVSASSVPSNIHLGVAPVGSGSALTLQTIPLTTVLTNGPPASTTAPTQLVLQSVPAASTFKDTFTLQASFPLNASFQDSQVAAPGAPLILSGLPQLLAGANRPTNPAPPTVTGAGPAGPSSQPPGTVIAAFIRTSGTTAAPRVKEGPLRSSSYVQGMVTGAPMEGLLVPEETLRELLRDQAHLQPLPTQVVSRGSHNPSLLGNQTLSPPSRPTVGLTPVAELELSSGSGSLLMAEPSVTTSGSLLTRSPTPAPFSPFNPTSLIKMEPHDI
# Procedure, shortened: as §1
# ELK4 = target: T3, ELK4 (Homo sapiens, UniProt P28324-2 1-405); conditions: protein: recombinant; tags: N-terminal GST; dsDNA, one strand shown
# T3 sequence: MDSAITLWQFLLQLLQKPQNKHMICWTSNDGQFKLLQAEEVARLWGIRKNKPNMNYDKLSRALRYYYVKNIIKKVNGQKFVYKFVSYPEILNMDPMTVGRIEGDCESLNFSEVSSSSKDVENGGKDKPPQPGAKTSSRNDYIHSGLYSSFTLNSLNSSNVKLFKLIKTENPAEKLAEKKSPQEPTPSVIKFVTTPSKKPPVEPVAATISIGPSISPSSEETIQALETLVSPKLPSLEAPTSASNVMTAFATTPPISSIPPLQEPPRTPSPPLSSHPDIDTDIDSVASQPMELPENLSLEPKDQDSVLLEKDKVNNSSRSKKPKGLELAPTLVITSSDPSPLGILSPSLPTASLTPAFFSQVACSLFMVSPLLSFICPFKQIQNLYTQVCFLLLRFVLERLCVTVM
# Procedure, shortened: as §1
# ETV2 = target: T4, ETV2 (Homo sapiens, UniProt O00321 1-342); conditions: protein: recombinant; tags: N-terminal GST; dsDNA, one strand shown
# T4 sequence: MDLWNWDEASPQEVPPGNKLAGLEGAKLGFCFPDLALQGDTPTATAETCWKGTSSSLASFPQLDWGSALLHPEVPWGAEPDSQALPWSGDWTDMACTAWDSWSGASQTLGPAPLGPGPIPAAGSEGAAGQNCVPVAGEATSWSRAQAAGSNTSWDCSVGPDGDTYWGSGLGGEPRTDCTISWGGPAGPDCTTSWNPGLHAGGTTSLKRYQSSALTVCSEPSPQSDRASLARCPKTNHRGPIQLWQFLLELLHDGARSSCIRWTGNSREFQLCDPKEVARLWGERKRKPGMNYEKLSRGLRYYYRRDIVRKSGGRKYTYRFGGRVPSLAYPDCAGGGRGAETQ
# Procedure, shortened: as §1
# ELF3 = target: T5, ELF3 (Homo sapiens, UniProt P78545 1-371); conditions: protein: recombinant; tags: N-terminal GST; dsDNA, one strand shown
# T5 sequence: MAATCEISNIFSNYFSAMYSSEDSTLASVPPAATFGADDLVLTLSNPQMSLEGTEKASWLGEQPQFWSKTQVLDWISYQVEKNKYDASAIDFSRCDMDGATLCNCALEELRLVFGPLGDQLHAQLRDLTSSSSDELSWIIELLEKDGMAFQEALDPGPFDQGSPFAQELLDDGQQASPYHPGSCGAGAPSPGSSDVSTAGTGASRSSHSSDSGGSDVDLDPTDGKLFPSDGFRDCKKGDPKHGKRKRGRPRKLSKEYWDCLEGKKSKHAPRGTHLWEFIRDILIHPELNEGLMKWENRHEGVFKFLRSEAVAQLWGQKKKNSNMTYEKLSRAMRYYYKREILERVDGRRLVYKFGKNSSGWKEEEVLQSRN
# Procedure, shortened: as §1
# CRX = CRX (Homo sapiens, UniProt O43186 1-299); conditions: protein: recombinant; tags: N-terminal GST; dsDNA, one strand shown
# Sequence of CRX (O43186 whole entry): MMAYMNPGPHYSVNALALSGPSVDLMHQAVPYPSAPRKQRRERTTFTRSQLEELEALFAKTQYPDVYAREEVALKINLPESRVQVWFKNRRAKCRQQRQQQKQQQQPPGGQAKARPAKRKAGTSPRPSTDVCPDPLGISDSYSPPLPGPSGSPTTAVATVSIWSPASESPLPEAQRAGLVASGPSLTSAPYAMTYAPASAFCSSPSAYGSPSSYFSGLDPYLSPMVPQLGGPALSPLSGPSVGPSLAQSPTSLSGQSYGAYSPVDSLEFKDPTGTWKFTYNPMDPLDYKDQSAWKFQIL
# Procedure, shortened: as §1
# ETV1 = ETV1 (Homo sapiens, UniProt P50549 1-477); conditions: protein: recombinant; tags: N-terminal GST; dsDNA, one strand shown
# Sequence of ETV1 (P50549 whole entry): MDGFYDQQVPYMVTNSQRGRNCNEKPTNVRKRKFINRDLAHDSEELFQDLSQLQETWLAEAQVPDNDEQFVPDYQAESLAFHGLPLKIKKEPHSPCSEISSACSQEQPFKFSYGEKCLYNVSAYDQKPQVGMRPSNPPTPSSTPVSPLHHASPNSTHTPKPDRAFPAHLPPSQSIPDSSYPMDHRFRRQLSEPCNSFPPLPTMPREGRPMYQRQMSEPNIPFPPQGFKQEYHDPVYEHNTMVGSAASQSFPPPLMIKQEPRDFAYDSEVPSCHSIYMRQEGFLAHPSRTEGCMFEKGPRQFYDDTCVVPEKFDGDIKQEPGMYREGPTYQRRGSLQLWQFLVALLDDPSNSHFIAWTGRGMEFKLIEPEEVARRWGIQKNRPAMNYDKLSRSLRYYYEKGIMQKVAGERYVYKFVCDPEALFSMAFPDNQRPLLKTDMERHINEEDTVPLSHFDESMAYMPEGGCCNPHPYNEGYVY
# Procedure, shortened: as §1
# ERF = target: T6, ERF (Homo sapiens, UniProt P50548 1-548); conditions: protein: recombinant; tags: N-terminal GST; dsDNA, one strand shown
# T6 sequence: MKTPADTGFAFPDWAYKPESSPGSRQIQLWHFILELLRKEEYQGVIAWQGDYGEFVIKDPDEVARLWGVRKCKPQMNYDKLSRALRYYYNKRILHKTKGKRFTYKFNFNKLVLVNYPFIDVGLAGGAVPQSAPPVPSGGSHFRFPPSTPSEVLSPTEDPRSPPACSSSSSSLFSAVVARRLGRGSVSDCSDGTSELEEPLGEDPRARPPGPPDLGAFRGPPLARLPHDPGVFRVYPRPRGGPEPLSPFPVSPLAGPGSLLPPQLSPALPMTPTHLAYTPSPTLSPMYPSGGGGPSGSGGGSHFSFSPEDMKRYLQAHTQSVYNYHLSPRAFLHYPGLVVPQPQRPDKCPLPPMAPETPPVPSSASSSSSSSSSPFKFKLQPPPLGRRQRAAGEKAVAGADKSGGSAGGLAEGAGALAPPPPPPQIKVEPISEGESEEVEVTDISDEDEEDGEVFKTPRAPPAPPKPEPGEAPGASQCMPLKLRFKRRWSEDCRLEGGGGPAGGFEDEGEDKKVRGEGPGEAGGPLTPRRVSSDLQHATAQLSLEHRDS
# Procedure, shortened: as §1
# ETV3L = target: T7, ETV3L (Homo sapiens, UniProt Q6ZN32 1-361); conditions: protein: recombinant; tags: N-terminal GST; dsDNA, one strand shown
# T7 sequence: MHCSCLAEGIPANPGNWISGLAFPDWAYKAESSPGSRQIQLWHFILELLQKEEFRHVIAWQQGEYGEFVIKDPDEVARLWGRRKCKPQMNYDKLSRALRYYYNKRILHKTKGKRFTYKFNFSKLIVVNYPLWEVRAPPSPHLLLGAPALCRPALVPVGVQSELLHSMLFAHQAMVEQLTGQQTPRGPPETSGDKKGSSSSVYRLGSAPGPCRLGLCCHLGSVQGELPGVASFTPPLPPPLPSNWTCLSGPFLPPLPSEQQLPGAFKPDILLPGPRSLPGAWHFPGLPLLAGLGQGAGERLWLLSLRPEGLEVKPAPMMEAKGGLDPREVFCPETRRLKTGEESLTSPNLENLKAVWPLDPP
# Procedure, shortened: as §1
# ETS2 = target: T8, ETS2 (Homo sapiens, UniProt P15036 1-469); conditions: protein: recombinant; tags: N-terminal GST; dsDNA, one strand shown
# T8 sequence: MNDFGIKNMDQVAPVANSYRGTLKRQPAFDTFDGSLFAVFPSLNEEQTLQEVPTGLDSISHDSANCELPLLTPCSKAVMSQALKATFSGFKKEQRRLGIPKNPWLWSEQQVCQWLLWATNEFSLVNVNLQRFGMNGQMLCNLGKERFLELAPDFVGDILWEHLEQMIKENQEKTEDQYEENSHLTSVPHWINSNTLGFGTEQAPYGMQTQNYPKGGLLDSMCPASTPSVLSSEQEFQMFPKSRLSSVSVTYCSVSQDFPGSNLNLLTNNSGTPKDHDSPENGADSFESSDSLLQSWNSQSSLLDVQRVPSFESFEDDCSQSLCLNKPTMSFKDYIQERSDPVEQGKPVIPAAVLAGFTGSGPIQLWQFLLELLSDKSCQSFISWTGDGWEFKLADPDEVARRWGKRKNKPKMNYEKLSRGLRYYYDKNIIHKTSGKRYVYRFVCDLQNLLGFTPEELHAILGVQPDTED
# Procedure, shortened: as §1
# SPDEF = target: T9, SPDEF (Homo sapiens, UniProt O95238 1-335); conditions: protein: recombinant; tags: N-terminal GST; dsDNA, one strand shown
# T9 sequence: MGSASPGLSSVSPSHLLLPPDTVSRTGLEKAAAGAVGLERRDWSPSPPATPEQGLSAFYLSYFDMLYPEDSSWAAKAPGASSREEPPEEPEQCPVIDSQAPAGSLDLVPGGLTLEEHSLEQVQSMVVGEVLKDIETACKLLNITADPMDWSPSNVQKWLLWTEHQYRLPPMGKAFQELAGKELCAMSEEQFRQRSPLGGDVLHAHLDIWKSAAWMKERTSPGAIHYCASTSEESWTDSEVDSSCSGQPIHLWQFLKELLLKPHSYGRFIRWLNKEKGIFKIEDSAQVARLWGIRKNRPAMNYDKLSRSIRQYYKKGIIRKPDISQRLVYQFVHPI
# Procedure, shortened: as §1
# ETV7 = target: T10, ETV7 (Homo sapiens, UniProt Q9Y603 1-341); conditions: protein: recombinant; tags: N-terminal GST; dsDNA, one strand shown
# T10 sequence: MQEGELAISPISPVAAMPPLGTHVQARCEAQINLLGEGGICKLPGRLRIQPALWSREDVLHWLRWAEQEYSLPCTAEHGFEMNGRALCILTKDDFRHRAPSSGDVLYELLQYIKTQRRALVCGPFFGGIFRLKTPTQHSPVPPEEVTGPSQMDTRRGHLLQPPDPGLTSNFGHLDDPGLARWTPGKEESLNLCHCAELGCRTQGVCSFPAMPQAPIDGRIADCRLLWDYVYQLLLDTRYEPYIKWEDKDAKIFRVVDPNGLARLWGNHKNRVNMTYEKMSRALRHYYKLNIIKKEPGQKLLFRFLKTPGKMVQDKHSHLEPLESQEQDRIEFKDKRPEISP
# Procedure, shortened: as §1
# ELF5 = target: T11, ELF5 (Homo sapiens, UniProt Q9UKW6-2 1-255); conditions: protein: recombinant; tags: N-terminal GST; dsDNA, one strand shown
# T11 sequence: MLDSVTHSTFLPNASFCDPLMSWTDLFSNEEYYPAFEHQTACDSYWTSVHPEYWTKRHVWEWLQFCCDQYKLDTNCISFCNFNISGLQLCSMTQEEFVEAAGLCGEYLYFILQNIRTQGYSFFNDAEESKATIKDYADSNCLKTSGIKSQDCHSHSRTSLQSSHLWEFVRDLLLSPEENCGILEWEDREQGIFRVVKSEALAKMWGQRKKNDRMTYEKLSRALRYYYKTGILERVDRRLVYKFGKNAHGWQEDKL
# Procedure, shortened: as §1
# ETV3 = target: T12, ETV3 (Homo sapiens, UniProt P41162-2 1-143); conditions: protein: recombinant; tags: N-terminal GST; dsDNA, one strand shown
# T12 sequence: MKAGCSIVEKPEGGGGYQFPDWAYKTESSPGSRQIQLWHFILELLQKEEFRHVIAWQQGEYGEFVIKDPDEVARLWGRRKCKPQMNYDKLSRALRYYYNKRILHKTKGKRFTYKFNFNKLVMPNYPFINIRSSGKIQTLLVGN
# Procedure, shortened: as §1
# ETV6 = ETV6 (Homo sapiens, UniProt P41212 1-452); conditions: protein: recombinant; tags: N-terminal GST; dsDNA, one strand shown
# Sequence of ETV6 (P41212 whole entry): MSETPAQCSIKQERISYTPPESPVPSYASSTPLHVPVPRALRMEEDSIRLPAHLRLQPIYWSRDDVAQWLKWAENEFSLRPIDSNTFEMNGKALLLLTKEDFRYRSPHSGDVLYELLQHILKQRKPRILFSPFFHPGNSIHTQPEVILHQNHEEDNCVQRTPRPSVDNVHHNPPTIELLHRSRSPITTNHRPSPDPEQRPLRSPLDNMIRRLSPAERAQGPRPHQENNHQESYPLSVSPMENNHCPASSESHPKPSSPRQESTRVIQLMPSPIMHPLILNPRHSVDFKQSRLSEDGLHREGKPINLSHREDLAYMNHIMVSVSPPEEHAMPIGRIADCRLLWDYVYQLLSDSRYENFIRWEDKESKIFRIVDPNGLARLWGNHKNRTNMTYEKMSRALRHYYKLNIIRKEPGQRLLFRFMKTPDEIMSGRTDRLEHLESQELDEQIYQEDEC
# Procedure, shortened: as §1
sequence,measurement,setting,value
TAGCTT,binding signal,FEV,"1.2 fold enrichment (6-mer frequency, TF over GST control)"
same,binding signal,ETV5,"1.31 fold enrichment (6-mer frequency, TF over GST control)"
same,binding signal,HSF1,"1.4 fold enrichment (6-mer frequency, TF over GST control)"
same,binding signal,SPIC,"1.28 fold enrichment (6-mer frequency, TF over GST control)"
same,binding signal,ELF4,"1.1 fold enrichment (6-mer frequency, TF over GST control)"
same,binding signal,ELK4,"1.21 fold enrichment (6-mer frequency, TF over GST control)"
same,binding signal,ETV2,"1.15 fold enrichment (6-mer frequency, TF over GST control)"
same,binding signal,ELF3,"1.33 fold enrichment (6-mer frequency, TF over GST control)"
same,binding signal,CRX,"1.83 fold enrichment (6-mer frequency, TF over GST control)"
same,binding signal,ETV1,"1.2 fold enrichment (6-mer frequency, TF over GST control)"
same,binding signal,ERF,"1.29 fold enrichment (6-mer frequency, TF over GST control)"
same,binding signal,ETV3L,"1.24 fold enrichment (6-mer frequency, TF over GST control)"
same,binding signal,ETS2,"1.29 fold enrichment (6-mer frequency, TF over GST control)"
same,binding signal,SPDEF,"1.08 fold enrichment (6-mer frequency, TF over GST control)"
same,binding signal,ETV7,"1.16 fold enrichment (6-mer frequency, TF over GST control)"
same,binding signal,ELF5,"1.22 fold enrichment (6-mer frequency, TF over GST control)"
same,binding signal,ETV3,"1.16 fold enrichment (6-mer frequency, TF over GST control)"
same,binding signal,ETV6,"1.28 fold enrichment (6-mer frequency, TF over GST control)"
